This is an account of results in ChEMBL document CHEMBL1157539, “Thousands of chemical starting points for antimalarial lead identification” (Nature, 2010).

The term Inhibition denotes the percentage by which the read-out fell short of the control.

What all share (type): functional
For assay [1], the system named is Plasmodium falciparum. Nature of the assay: GSK_TCMDC: Inhibition of Plasmodium falciparum 3D7 in whole red blood cells, using parasite LDH activity as an index of growth. Test compounds present at 2uM.
Assay [2] deals with Plasmodium falciparum. As to the kind of experiment: GSK_TCMDC: Inhibition of Plasmodium falciparum Dd2 in whole red blood cells, using parasite LDH activity as an index of growth. Test compounds present at 2uM.
Another assay deals with HepG2. As to the kind of experiment: GSK_TCMDC: Percent inhibition of human HepG2 cell line. Test compounds present at 10uM.

`COc1cc2nc(N3CC(C)N(C(=O)Cc4ccc(-c5ccccc5)cc4)C(C)C3)nc(N)c2cc1OC` (configuration not stated): the Inhibition in the assay on Plasmodium falciparum [1] stood at 100%; in the assay on Plasmodium falciparum [2], 12%; in the assay on HepG2, 26%.

As for `O=C(N[C@@H](CC1CCCCC1)C(=O)NCc1cccc(C(F)(F)F)c1)c1ccc(O)c(-c2ccc(Cl)c(Cl)c2)c1`, the Inhibition in the assay with Plasmodium falciparum [1] came out at 98%; with Plasmodium falciparum [2] it was 100%; in the assay on HepG2 it was 0%.

`Br.CCCCCCCCn1ccc(=N)cc1`: the Inhibition in the assay on Plasmodium falciparum [1] turned out to be 91%; with Plasmodium falciparum [2], 84%; with HepG2 it was 49%.

For the compound `Cc1ccc2c(-c3ccc([N+](=O)[O-])o3)cc(C)nc2c1`, the Inhibition with Plasmodium falciparum [1] came out at 95%; in the assay with Plasmodium falciparum [2] it was 47%; in the assay on HepG2, 20%.

`O=C(Nc1ccccc1Cl)N(Cc1cc(Cl)cc(Cl)c1)CC(O)COc1ccc(Cl)c(F)c1` (configuration not stated): the Inhibition in the assay with Plasmodium falciparum [1] was 93%; with Plasmodium falciparum [2], 17%; with HepG2, 0%.

For the compound `O=C(NC(Cc1ccccc1)C(=O)O)c1cc(=O)c2ccccc2o1` (configuration not stated), the Inhibition was 99% in the assay on Plasmodium falciparum [1], 10% in the assay with Plasmodium falciparum [2] and 53% with HepG2.

Regarding `COc1ccc(-c2ccc(CNCc3ccc(F)cc3)cc2)cc1S(=O)(=O)NCCN1CCCC1.O=C(O)C(F)(F)F`, the Inhibition worked out at 98% in the assay on Plasmodium falciparum [1], 33% with Plasmodium falciparum [2] and 24% with HepG2.

Consider `c1ccc(OCCOc2ccc(Nc3ccnc4cc5ccccc5cc34)cc2)cc1`, for which the figures for the Inhibition in the assay with Plasmodium falciparum [1], in the assay on Plasmodium falciparum [2] and in the assay on HepG2 were 100%, 96% and 44%, respectively.

Turning to `N#Cc1ccc2[nH]cc(CN3CCC4(CC3)CN(CCNCc3ccccc3)C(=O)CO4)c2c1.O=C(O)C(F)(F)F`, the Inhibition in the assay with Plasmodium falciparum [1] came out at 98%; with Plasmodium falciparum [2] it was 0%; in the assay on HepG2 it was 0%.

In the case of `O=C1COC2(CN1C1CCN(Cc3ccc(O)c(Cl)c3)C1)c1ccccc1-c1ccccc12.O=CO` (configuration not stated), the Inhibition in the assay on Plasmodium falciparum [1] was determined as 93%; with Plasmodium falciparum [2], 63%; with HepG2 it was 5%.

Take `CCCCOc1ccc(CNCCCCCCNCc2ccc(OCCCC)c3ccccc23)c2ccccc12.CS(=O)(=O)O`: the Inhibition in the assay with Plasmodium falciparum [1] is recorded as 81%; in the assay with Plasmodium falciparum [2] it was 49%; in the assay with HepG2 it was 100%.

Turning to `O=S1(=O)NC2(CCN(CCc3ccc(Cl)cc3)CC2)Nc2cc(F)cc(F)c21`, the Inhibition stood at 86% with Plasmodium falciparum [1], 5% in the assay with Plasmodium falciparum [2] and 7% in the assay on HepG2.

For `Cc1cc(NCCCN2CCCC2=O)n2c(nc3ccccc32)c1C#N`, the Inhibition in the assay on Plasmodium falciparum [1] amounted to 93%; in the assay on Plasmodium falciparum [2], 48%; in the assay with HepG2, 4%.

For `O=C(O)C(F)(F)F.c1cc(-c2ccc(CN3CCN(c4ccncc4)CC3)cc2)cc(-c2nc3ccccc3[nH]2)c1`, the Inhibition in the assay with Plasmodium falciparum [1] was found to be 100%; with Plasmodium falciparum [2] it was 100%; in the assay on HepG2 it was 61%.

For `Cl.O=C(/C=C/c1ccc(F)cc1)NC1CCC(CCN2CCc3ccccc3CC2)CC1` (configuration not stated), the Inhibition in the assay on Plasmodium falciparum [1] is 91%; in the assay on Plasmodium falciparum [2] it was 36%; with HepG2 it was 27%.

With `C=C(C)C1CC=C(CN2CCCC(n3ccc4cc(NC(=O)c5ccco5)ccc43)CC2)CC1` (configuration not stated), the Inhibition in the assay with Plasmodium falciparum [1] was 90%; in the assay with Plasmodium falciparum [2] it was 95%; in the assay on HepG2, 13%.

For the compound `COc1ccc2ncc(F)c(CCN3C4CCC3CC(NCc3ccc5c(c3)OCCO5)C4)c2n1.Cl` (configuration not stated), the Inhibition with Plasmodium falciparum [1] turned out to be 100%; with Plasmodium falciparum [2] it was 35%; in the assay with HepG2, 27%.

Take `Cc1cccc2nc(-c3cccc(-c4ccc(C(=O)NCc5nccn5C)cc4)c3)[nH]c12`: the Inhibition in the assay with Plasmodium falciparum [1] is recorded as 100%; in the assay with Plasmodium falciparum [2] it was 9%; with HepG2, 18%.

Regarding `CCOc1cccc(C2c3c(oc4ccccc4c3=O)C(=O)N2CCN(CC)CC)c1` (configuration not stated), the Inhibition is listed as 100% in the assay with Plasmodium falciparum [1], 66% in the assay with Plasmodium falciparum [2] and 5% in the assay on HepG2.

With `Cc1nc(N)nc(N)c1-c1ccc2ccccc2c1`, the results for the Inhibition in the assay with Plasmodium falciparum [1], in the assay on Plasmodium falciparum [2] and with HepG2 were 97%, 2% and 60%, respectively.

On to `Cc1ccc(NC(=O)Nc2ccc(Cn3ncc(N4CCCNCC4)c(Cl)c3=O)cc2)cc1.O=C(O)C(F)(F)F`, for which the Inhibition turned out to be 84% in the assay with Plasmodium falciparum [1], 13% in the assay with Plasmodium falciparum [2] and 35% with HepG2.

Turning to `CC(C)(C)c1ccc(-c2ccccc2CNC(=O)c2cccc(O)c2)cc1`, the Inhibition turned out to be 99% with Plasmodium falciparum [1], 88% with Plasmodium falciparum [2] and 3% with HepG2.

As to `CC(C)(C)Cn1cc(-c2ccc(C(=O)NCCc3ccc(S(C)(=O)=O)cc3)cc2)c(N)n1.CC(C)(C)Cn1ncc(-c2ccc(C(=O)NCCc3ccc(S(C)(=O)=O)cc3)cc2)c1N.O=C(O)C(F)(F)F`, the Inhibition in the assay on Plasmodium falciparum [1] is reported as 86%; in the assay with Plasmodium falciparum [2], 10%; in the assay on HepG2 it was 7%.

On to `CC(C)c1ncc(-c2ccncc2)c(C2CCC(CNC(=O)c3cccnc3)CC2)n1` (configuration not stated), for which the figures for the Inhibition with Plasmodium falciparum [1], with Plasmodium falciparum [2] and in the assay with HepG2 were 89%, 88% and 0%, respectively.

For the compound `COc1cc(C)nc2ccc(NC(=O)c3ccc(C(=O)Nc4ccc5nc(C)cc(OC)c5c4)cc3)cc12`, the results for the Inhibition in the assay with Plasmodium falciparum [1], in the assay on Plasmodium falciparum [2] and in the assay with HepG2 were 96%, 72% and 27%, respectively.

On to `CC(C)c1sc(N2CCN(C)CC2)nc1C(=O)Nc1ccc(F)cc1C(F)(F)F.O=C(O)C(F)(F)F`, for which the results for the Inhibition in the assay with Plasmodium falciparum [1], in the assay on Plasmodium falciparum [2] and in the assay on HepG2 were 100%, 99% and 3%, respectively.

In the case of `CC(C)(C)OC(=O)NCc1ccc(Nc2nnc(-c3ccc(OCC(=O)NCc4cc(C(F)(F)F)cc(C(F)(F)F)c4)c([N+](=O)[O-])c3)o2)cc1`, the Inhibition in the assay on Plasmodium falciparum [1] turned out to be 97%; in the assay with Plasmodium falciparum [2], 92%; with HepG2 it was 24%.

Turning to `CS(=O)(=O)Cc1ccc(Nc2nccc(N3CCCc4cc(NC(=O)Nc5cccc(C(F)(F)F)c5)ccc43)n2)cc1`, the Inhibition with Plasmodium falciparum [1] is given as 100%; in the assay on Plasmodium falciparum [2], 99%; in the assay with HepG2, 46%.

For the compound `CCC(C)C(COC(=O)c1cc(OC)c(OC)c(OC)c1)N(C)CCN(C)C(COC(=O)c1cc(OC)c(OC)c(OC)c1)C(C)CC.Cl` (configuration not stated), the Inhibition stood at 84% in the assay with Plasmodium falciparum [1], 45% in the assay with Plasmodium falciparum [2] and 20% in the assay on HepG2.
